In PubChem BioAssay (Tox21) one finds Potency data, which are given here for 40 compounds.

Several values for one entry are separate records, joined by “and”; a condition that tells them apart may be missing. Equal entries are not always repeated. Inconclusive results are not listed. Where a call stands in place of a potency, no number is given. Activity calls are given as the source filed them. Calls follow the shape of the dose curve; as a rule, active = well fitted cell-killing curve with a large enough effect in the repeat runs; inconclusive = weak or mixed curves, or effect the other way; inactive = no such curve, though single readings can be large or run the other way.
Potency is read from the fitted curve at half-maximal effect.

A short description of this test: qHTS assay to identify small molecule antagonists of the glucocorticoid receptor (GR) signaling pathway - cell viability counter screen (AID 720693). Also: nearly all actives have a fitted effect of over 55% in size. To be noted: GR-bla HeLa viability, CellTiter-Glo luminescence, 18 h, with 5 nM dexamethasone present; series mostly up to 58.5 µM. An excerpt:
National Center for Advancing Translational Sciences [NCATS]
NIH Chemical Genomics Center [NCGC]
U.S. Environmental Protection Agency [EPA]
National Institutes of Environmental Health Sciences [NIEHS]
National Toxicology Program [NTP]
U.S. Food and Drug Administration [FDA]
The Glucocorticoid receptor (GR) is one of the members of the nuclear receptor family of ligand-dependent transcription factors. GR plays a critical role in carbohydrate, protein and lipid metabolisms and programmed cell death. CellSensor GR-bla HeLa cell line (Invitrogen) contains a beta-lactamase reporter gene under the control of the glucocorticoid response element stably integrated into HeLa cells, a cervical cancer cell line that expresses glucocorticoid receptor. The activation of the reporter gene under culture conditions can be detected by fluorescence intensity. This cell line has been used to screen the Tox21 10K compound library and to identify the compounds that inhibit the GR signaling. The cytotoxicity of the Tox21 compound library against the GR-bla HeLa cell line was tested in parallel by measuring the cell viability using CellTiter-Glo assay in the same wells.
Tox21 Assay Protocol Summary:
The GR-bla HeLa cells were dispensed at 1500 cells/5 ul/well in 1536-well black wall/clear bottom plates using a Multidrop Combi (ThermoFisher Scientific, Waltham, MA) dispenser. After the assay plates were incubated at a 37 C/5% CO2 incubator for 4 hours, 23 nL of compounds dissolved in DMSO, positive controls or DMSO only was transferred to the assay plate by a pintool station (Kalypsys, San Diego, CA), followed by addition of 1 uL of dexamethasone (5 nM, final concentration in the well). The plates were incubated at 37 C for 18 hours. After 1 uL of LiveBLAzerTM B/G FRET substrate was added using a Flying Reagent Dispenser (Aurora Discovery, San Diego, CA), the plates were incubated at room temperature (RT) for 2 hours, and fluorescence intensity was measured by an Envision plate reader (PerkinElmer, Shelton, CT). After measurement of bla assay, 3 ul CellTiter-Glo (Promega, Madison, WI) was added to measure the cytotoxicity and the plates were then incubated at RT for 30 min. The luminescence was measured using a ViewLux (Perkin Elmer) plate reader.
With `ClC(Cl)(Cl)Br`, the Potency result was “inactive”.

As to `O=P(OCCCl)(OCCCl)OCCCl`, the Potency result is “inactive”.

Turning to `COc1ccc(C=O)cc1OC`, the Potency entry was “inactive”.

For the compound `ClC(Cl)=C(Cl)C(Cl)=C(Cl)Cl`, the Potency result is “inactive”.

On to `Brc1ccc(Br)cc1`, for which the Potency entry is “inactive”.

In the case of `CSc1nc(NC(C)C)nc(NC(C)C)n1`, the Potency entry is “inactive”.

Consider `CCCCSP(=O)(SCCCC)SCCCC`, for which the Potency entry was “inactive”.

Consider `COc1ccc(CO)cc1`, for which the Potency entry is “inactive”.

As to `CCOP(=O)(OCC)OCC`, the Potency result was “inactive”.

`O=S(=O)(O)C(F)(F)C(F)(F)C(F)(F)C(F)(F)C(F)(F)C(F)(F)C(F)(F)C(F)(F)F`: the Potency entry was “inactive”.

`CC1(C)C(C(=O)OC(C#N)c2cccc(Oc3ccccc3)c2)C1(C)C` (stereo not given): the Potency result is “inactive”.

As for `C=CC(Cl)CCl` (stereo not given), the Potency result is “inactive”.

As for `CCOP(=O)(O)OCC` (tested in a mixture with another compound), the Potency is 17.2 µM (active).

As for `CCOC(=O)c1ccccc1N`, the Potency entry is “inactive”.

Take `CC(C)=CC1C(C(=O)OCc2cccc(Oc3ccccc3)c2)C1(C)C` (stereo not given): the Potency entry was “inactive”.

As for `C[C@]12CCC(=O)C=C1CC[C@@H]1[C@@H]2CC[C@@]2(C)[C@H]1CC[C@]2(C)O`, the Potency was 15.5 µM (active).

Turning to `CCN(CC)C(=O)C(C)Oc1cccc2ccccc12` (stereo not given), the Potency result is “inactive”.

Consider `c1ccc(C2CO2)cc1` (stereo not given), for which the Potency entry was “inactive”.

Regarding `ClC(Cl)(Cl)c1ccccc1`, the Potency result is “inactive”.

On to `CC[n+]1c(-c2ccccc2)c2cc(N)ccc2c2ccc(N)cc21`, for which the Potency was 16.9 µM (active) and 19 µM (active) and 13.7 µM (active).

For `CC(C)(O)C(=O)Nc1ccc([N+](=O)[O-])c(C(F)(F)F)c1`, the Potency entry was “inactive”.

On to `CCOS(=O)(=O)OCC`, for which the Potency entry is “inactive”.

In the case of `CCNCC`, the Potency result was “inactive”.

For `COC(=O)Nc1nc2ccccc2[nH]1`, the Potency entry was “inactive”.

Turning to `OCCOCCO`, the Potency entry was “inactive”.

Turning to `CCCCOC(=O)COC(=O)c1ccccc1C(=O)OCCCC`, the Potency result is “inactive”.

Turning to `CN(C)c1nc(=O)n(C2CCCCC2)c(=O)n1C`, the Potency entry was “inactive”.

As to `O=[N+]([O-])/N=C1\NCCN1Cc1ccc(Cl)nc1`, the Potency entry was “inactive”.

As for `CCC(=O)Nc1ccc(Cl)c(Cl)c1`, the Potency entry is “inactive”.

For the compound `CN(C)P(=O)(N(C)C)N(C)C`, the Potency result is “inactive”.

For `O=C(O)CF`, the Potency entry is “inactive”.

Consider `CCC[CH2][Sn]([Cl])([CH2]CCC)[CH2]CCC`, for which the Potency was 1.1 µM (active).

Regarding `CCNc1nc(Cl)nc(NC(C)(C)C#N)n1`, the Potency entry was “inactive”.

Consider `CC(O)CN(CC(C)O)CC(C)O` (stereo not given), for which the Potency result was “inactive”.

With `CC1CC(=O)O1` (stereo not given), the Potency entry is “inactive”.

With `CCC[CH2][Sn]([Cl])([Cl])[CH2]CCC`, the Potency is 6.24 µM (active) and 6.16 µM (active).

Turning to `O=C1CCCO1`, the Potency entry is “inactive”.

`C[N+](C)(C)CC(=O)[O-]`: the Potency result was “inactive”.

For `[Cl-].[Cl-].[Cl-].[Fe+3]`, the Potency entry was “inactive”.

Turning to `CNC(=O)Oc1cccc2c1OC(C)(C)C2`, the Potency entry was “inactive”.
